Screening results: PubChem BioAssay, The Scripps Research Institute Molecular Screening Center
pPAFAH inh: inhibitors of human plasma PAF acetylhydrolase (pPAFAH); Q13093; recombinant pPAFAH, FP-rhodamine probe fluorescence polarization; inhibition, % at 3.39 µM; hit rate 1.5% among 330,000; AID 463082;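 active means inhibition above the mean inhibition across the screen plus 3 SD, cut at about 25% in these data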;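 further: inhibitors block binding of the rhodamine activity-based probe so polarization drops; 0% = enzyme with DMSO and 100% = wells lacking pPAFAH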
Target sequence (Q13093 whole entry, looked up): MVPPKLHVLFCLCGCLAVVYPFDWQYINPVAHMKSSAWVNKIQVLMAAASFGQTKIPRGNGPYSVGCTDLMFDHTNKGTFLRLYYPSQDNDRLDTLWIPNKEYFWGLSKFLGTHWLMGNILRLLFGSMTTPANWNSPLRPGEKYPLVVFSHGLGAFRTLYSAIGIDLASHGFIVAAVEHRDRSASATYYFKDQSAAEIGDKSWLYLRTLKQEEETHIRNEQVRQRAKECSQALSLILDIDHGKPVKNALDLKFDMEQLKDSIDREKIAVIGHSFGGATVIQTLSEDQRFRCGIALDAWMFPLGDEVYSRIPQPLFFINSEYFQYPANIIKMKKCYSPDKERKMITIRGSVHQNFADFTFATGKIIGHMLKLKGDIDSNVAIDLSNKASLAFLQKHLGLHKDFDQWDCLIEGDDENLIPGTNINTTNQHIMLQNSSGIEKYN
PP5 primary: blocks human protein phosphatase 5 activity; purified PP5c, OMFP substrate fluorescence; inhibition, % at 6.7 µM; hit rate 0.18% among 320,000; AID 1987;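 active means inhibition above the campaign's mean inhibition across all tested compounds plus 3 SD, cut at about 9.5% in these data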;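 further: 0% = DMSO only and 100% = 100 µM cantharidin control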
PP1 counter: blocks human PP1-alpha phosphatase, a PP5 counter-screen; purified PP1alpha, OMFP fluorescence; inhibition, % at 6.7 µM; hit rate 0.9% among 320,000; AID 2235;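 active means inhibition above the mean inhibition of all tested compounds plus 3 SD, computed separately for each screening campaign, cut at about 15% in these data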
PAFAH1B3 FP inh: blocks human PAF acetylhydrolase 1B catalytic subunit 3. hit rate 0.28% among 340,000. recombinant PAFAH1B3, FP-rhodamine probe, fluorescence polarization. inhibition, % at 3.39 µM. Q15102;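 active means inhibition above the screen-wide average of all tested compounds plus 3 SD, cut at about 25% in these data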;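 further: 0% = enzyme with DMSO only and 100% = wells lacking PAFAH1B3 protein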
PAFAH2 inh: PAFAH2 (human) inhibition. hit rate 0.99% among 340,000. recombinant PAFAH2, FP-rhodamine activity probe, fluorescence polarization. inhibition, % at 3.39 µM. Q99487;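 active means inhibition above the mean over all tested compounds plus 3 SD, cut at about 30% in these data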;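 further: inhibitors block probe labeling of enzyme so polarization drops; 0% = enzyme with DMSO and 100% = wells lacking PAFAH2 protein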
PAFAH1B2 inh: inhibitors of human PAFAH1B2. P68402. recombinant PAFAH1B2, FP-rhodamine activity probe, fluorescence polarization. inhibition, % at 3.39 µM. hit rate 1.2% among 340,000. AID 492953;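 active means inhibition above the mean of all tested compounds plus 3 SD, cut at about 24% in these data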;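 further: 0% = enzyme with DMSO and 100% = wells lacking PAFAH1B2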
PP1 inh confirm: confirmation of human PP1 phosphatase inhibitors; shares compounds with PP1 counter; purified PP1alpha, OMFP substrate fluorescence; inhibition, % at 6.7 µM; hit rate 52% among 1,900;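 active means mean PP1 inhibition above a set limit taken from the earlier primary screen, cut at about 15% in these data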
PP5 inh counter: inhibits human PP5 phosphatase in PP1 counter-screen | shares compounds with PP1 counter | inhibition, % at 6.7 µM | hit rate 4% among 1,900 | purified PP5c, OMFP fluorescence;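 active means mean PP5 inhibition over triplicate wells above about 9.5% taken from the earlier PP1 screen, limit read from the data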
Numbers without * were called inactive; x = no result shown. Sampled rows, rich in hits. Any-hit rate of the full collection: about 3.4%.

SMILES	pPAFAH inh	PP5 primary	PP1 counter	PAFAH1B3 FP inh	PAFAH2 inh	PAFAH1B2 inh	PP1 inh confirm	PP5 inh counter
COc1ccc(CCNC(=O)COC(=O)c2ccc(OC)cc2OC)cc1	x	x	x	0	6	-2	x	x
C#CCn1c(=NC(=O)c2cc(Cl)sc2Cl)sc2cc(S(N)(=O)=O)ccc21	-4	2	19*	-18	-22	-13	25*	-1
COc1cc(C(=O)NCC2CCCCC2)cc(OC)c1OC	2	1	4	3	-2	2	x	x
O=C(COc1ccccc1Cl)Nc1nc(-c2ccncc2)cs1	6	x	x	13	14	9	x	x
C/C(CC(=O)Nc1ccc([N+](=O)[O-])cc1)=N\NC(=O)c1ccccc1[N+](=O)[O-]	2	3	2	4	-3	7	x	x
CCc1nnc(NC(=O)CC23CC4CC(CC(C4)C2)C3)s1	4	1	2	2	7	19	x	x
Cc1ccccc1Nc1c(-c2ccccn2)nc2ccccn12	21	3	34*	3	14	6	12	2
O=S(=O)(c1ccc(-c2nc3ccccc3s2)cc1)N1CCCC1	2	7	-3	2	-5	2	x	x
CNC[C@H]1Oc2ccc(NC(=O)Nc3ccccc3)cc2CC(=O)N([C@H](C)CO)C[C@H]1C	1	x	x	-2	-7	4	x	x
Cc1ccc(NC(=O)CSc2nc(O)cc(=O)n2-c2ccc(C)cc2)cc1	-9	0	25*	-6	0	-2	1	-1
CCOc1cc(/C=N/NC(=O)Cn2nc([N+](=O)[O-])cc2C)ccc1OCc1ccc(F)cc1	-2	1	18*	-5	-4	-1	17*	-2
O=C(c1cccnc1)n1nc(-c2ccco2)nc1NCc1cccs1	x	x	x	1	4	8	x	x
CC(C)(C)C(=O)Nc1cccc(-c2nc3ccccc3[nH]2)c1	1	1	23*	2	-3	2	-1	-3
CC1(C)CC(=O)N(CC(=O)N2CCN(c3ncccn3)CC2)c2ccccc2S1(=O)=O	1	3	-4	5	-2	1	x	x
O=C(NCc1ccccc1Br)c1cccc2c1C(=O)c1ccc(N3CCOCC3)cc1S2(=O)=O	15	-2	28*	x	x	x	37*	-7
CCCCCc1ccc(OCCCC[n+]2ccccc2)c(CCCCC)c1	-5	-1	13	8	-9	6	x	x
CN(C(=O)COC(=O)c1cc([N+](=O)[O-])ccc1N1CCCC1)C1CCS(=O)(=O)C1 (stereo not drawn)	-7	-2	-3	8	-2	2	x	x
Cc1ccc(C)c(S(=O)(=O)N2CCN(Cc3ccc(O)c4ncccc34)CC2)c1	-3	6	31*	4	-1	2	30*	-7
CCCN1C(=O)/C(=C2/C=Cc3ccccc3N2CC)SC1=S	6	3	-2	8	6	5	x	x
O=C(CNC(=O)c1ccc2c(c1)OCO2)NCCOc1ccc(Cl)cc1	-3	x	x	2	11	14	x	x
O=C(O)c1cc(-c2cccs2)nn1-c1ccccc1	2	-1	28*	7	-3	12	24*	-5
NS(=O)(=O)c1cccc(NC(=O)CSc2nc3nc(-c4cccs4)cc(C(F)(F)F)c3c(=O)[nH]2)c1	1	4	27*	-5	4	-3	21*	2
Cc1ccc(Oc2nnc(-c3ccc(C)cc3)c3ccccc23)cc1	5	2	41*	-6	9	-1	-8	-8
CC1(O)C(=O)C=C2C=C(c3ccsc3)OC=C2C1=O (stereo not drawn)	42*	0	18*	x	x	x	7	0
C#CCn1c(=NC(=O)c2cc(-c3cccs3)nc3ccccc23)sc2cc(S(N)(=O)=O)ccc21	-28	3	20*	-10	-30	-1	4	-1
SMILES	pPAFAH inh	PP5 primary	PP1 counter	PAFAH1B3 FP inh	PAFAH2 inh	PAFAH1B2 inh	PP1 inh confirm	PP5 inh counter
NC(=O)c1ccsc1NC(=O)COC(=O)/C=C/c1ccc([N+](=O)[O-])cc1	10	0	5	6	-5	-3	x	x
CCOC(=O)C/C(C)=N/NC(=O)c1cccs1	5	2	-1	5	-9	4	x	x
O=C(O)C1C2CCC(O2)C1C(=O)NCCC1=CCCCC1 (stereo not drawn)	2	69*	61*	-4	5	4	31*	41*
Cc1cc2cc(CNC(=O)c3cc4ccccc4o3)ccc2n1C	15	5	22*	x	x	x	9	-2
Cc1ccc(O)c(C(=O)c2cnc3c(c2)c(C)nn3C)c1	-2	1	-5	1	6	5	x	x
COC(=O)CCC(=O)OC1(C)C(=O)C=C2C=C(C3CC3)N(c3ccc(CO)cc3)C=C2C1=O (stereo not drawn)	11	7	19*	x	x	x	20*	9.9*
CCCCC(=O)NC(c1ccc(N(C)C)cc1)c1ccc2cccnc2c1O (stereo not drawn)	26*	1	29*	9	5	5	21*	-4
COc1ccc(-c2nnc3sc(-c4ccccn4)nn23)cc1	-1	-1	-2	x	x	x	x	x
O=C(/C=C/c1ccco1)Nc1nc(-c2ccccn2)cs1	4	2	32*	16	20	9	40*	-2
Cc1ccc(NC(=O)COC(=O)c2cccc(C)c2[N+](=O)[O-])cc1S(=O)(=O)N1CCCCC1	-10	x	x	-14	26	-18	x	x
COn1c(=O)c(-c2ccc(F)cc2)[n+]([O-])c2ccccc21	-2	3	-1	-2	8	1	x	x
O=S(=O)(c1ccccc1)N1CCC(=NO)CC1	-1	-2	-3	10	10	8	x	x
Cn1c2ccccc2c2cnn(CC(=O)Nc3ccc(Cl)cc3)c(=O)c21	-12	1	18*	-22	-22	-9	14	0
Cn1c(C(=O)N2CCN(c3ccccn3)CC2)cc2ccccc21	2	1	-1	2	3	2	x	x
